Among all 3,200 compounds or so, about 75 (2%) showed an effect of 50% or more. The sample as a whole holds a higher share of strong results than the screen did.
Tested on: T1, S. aureus MSSA476
T1 construct: MSSA476
Set-up: species or system S. aureus MSSA476 (TSB) or V. cholerae SAD30 (LB); 384-well bacterial growth screen at 25 uM, OD600 relative to DMSO control
Details: relative growth, OD600, TSB; 25 µM; inhibitor

SMILES | % of control remaining [%]
Cc1cc(C(=O)C(C)Cl)c(C)n1-c1ccc(OC(F)F)cc1 (stereo not shown) [10-E10, 2-chloro-1-{1-[4-(difluoromethoxy)phenyl]-2,5-dimethyl-1H-pyrrol-3-yl}propan-1-one] | 125.938
Cc1cc(C(=O)CCl)c(C)n1-c1ccc(C(F)(F)F)cc1 [10-J14, 2-chloro-1-{2,5-dimethyl-1-[4-(trifluoromethyl)phenyl]-1H-pyrrol-3-yl}ethan-1-one] | 0
C/C(O)=C(\C#N)C(=O)Nc1ccc(-c2ccccc2Cl)cc1 [9-P22, (2Z)-N-{2'-chloro-[1,1'-biphenyl]-4-yl}-2-cyano-3-hydroxybut-2-enamide] | 50.9363
Cc1ccc(C=C(C#N)C(=O)Nc2nccs2)s1 [8-P13, 2-cyano-3-(5-methylthiophen-2-yl)-N-(1,3-thiazol-2-yl)prop-2-enamide] | 93.61
N#CC(=Cc1c(Cl)cccc1Cl)C(=O)NCCc1ccccc1 [8-B14, 2-cyano-3-(2,6-dichlorophenyl)-N-(2-phenylethyl)prop-2-enamide] | 39.834
O=C(CCl)NCC(=O)Nc1ccc(F)c(F)c1 [4-L16, 2-chloro-N-{[(3,4-difluorophenyl)carbamoyl]methyl}acetamide] | 109.004
C=CC(=O)Nc1cccc(-c2nc(COC)no2)c1C [1-J08, N-{3-[3-(methoxymethyl)-1,2,4-oxadiazol-5-yl]-2-methylphenyl}prop-2-enamide] | 101.626
Cc1ccc(C=C(C#N)C(=O)Nc2ccccc2Cl)s1 [9-C22, N-(2-chlorophenyl)-2-cyano-3-(5-methylthiophen-2-yl)prop-2-enamide] | 83.2959
CC(=O)NCCc1cc(C(=O)CCl)ccc1F [10-O05, N-{2-[5-(2-chloroacetyl)-2-fluorophenyl]ethyl}acetamide] | 128.438
CC(NC(=O)CCl)C(=O)Nc1ccc(Cl)cc1 (stereo not shown) [5-G11, 2-(2-chloroacetamido)-N-(4-chlorophenyl)propanamide] | 83.4244
Cc1cc(C(=O)CCl)c(C)n1Cc1ccc(F)cc1 [10-N17, 2-chloro-1-{1-[(4-fluorophenyl)methyl]-2,5-dimethyl-1H-pyrrol-3-yl}ethan-1-one] | 4.6875
O=C(CCl)N1N=C(c2cccs2)CC1c1cccs1 (stereo not shown) [4-O18, 1-[3,5-bis(thiophen-2-yl)-4,5-dihydro-1H-pyrazol-1-yl]-2-chloroethan-1-one] | 105.193
O=C(CCl)Nc1cccc(Oc2ccccc2)c1 [4-P19, 2-chloro-N-(3-phenoxyphenyl)acetamide] | 90.7099
C=CC(=O)Nc1cc(NC(=O)c2ccc([N+](=O)[O-])o2)ccc1F [3-J04, N-[4-fluoro-3-(prop-2-enamido)phenyl]-5-nitrofuran-2-carboxamide] | -4.528
CC(=O)NCCc1ccc(C(=O)CCl)s1 [10-P03, N-{2-[5-(2-chloroacetyl)thiophen-2-yl]ethyl}acetamide] | 143.125
O=C1CCc2cc(C(=O)CCl)c(F)cc2N1 [10-O20, 6-(2-chloroacetyl)-7-fluoro-1,2,3,4-tetrahydroquinolin-2-one] | 3.75
O=C(CCl)c1cc(Cl)ccc1Cl [10-E16, 2-chloro-1-(2,5-dichlorophenyl)ethan-1-one] | 80
O=C(CCl)Cc1cc(Cl)cc(Cl)c1 [10-I15, 1-chloro-3-(3,5-dichlorophenyl)propan-2-one] | 23.125
O=C(CCl)N1c2ccccc2Sc2ccc(Cl)cc21 [4-N07, 2-chloro-1-(2-chloro-10H-phenothiazin-10-yl)ethan-1-one] | 3.049
C=CC(=O)NCc1ncoc1C(F)(F)F [3-E18, N-{[5-(trifluoromethyl)-1,3-oxazol-4-yl]methyl}prop-2-enamide] | 106.922
N#CC(=Cc1ccc(C(F)(F)F)cc1)C(=O)Nc1ccccc1 [9-I04, 2-cyano-N-phenyl-3-[4-(trifluoromethyl)phenyl]prop-2-enamide] | 99.7753
N#Cc1ccc(C(=O)CCl)cc1 [10-F10, 4-(2-chloroacetyl)benzonitrile] | 52.5
C=CC(=O)NCc1nc(C2CC2)cs1 [2-A19, N-[(4-cyclopropyl-1,3-thiazol-2-yl)methyl]prop-2-enamide] | 138.207

SMILES | % of control remaining [%]
CCCCNC(=O)C(C#N)=Cc1c(Cl)cccc1Cl [9-J11, N-butyl-2-cyano-3-(2,6-dichlorophenyl)prop-2-enamide] | 79.4007
CC1CSc2ccccc2N(C(=O)CCl)C1 (stereo not shown) [5-H07, 2-chloro-1-(3-methyl-2,3,4,5-tetrahydro-1,5-benzothiazepin-5-yl)ethan-1-one] | 104.554
CSc1ccc(C=C(C#N)C(=O)Nc2cccc(Cl)c2C)cc1 [8-N11, N-(3-chloro-2-methylphenyl)-2-cyano-3-[4-(methylsulfanyl)phenyl]prop-2-enamide] | 130.788
O=C(CCl)NCc1cc([N+](=O)[O-])ccc1O [4-A05, 2-chloro-N-[(2-hydroxy-5-nitrophenyl)methyl]acetamide] | 92.6155
CCN(CC)C(=O)c1ccc(NC(=O)CCl)cc1 [4-C05, 4-(2-chloroacetamido)-N,N-diethylbenzamide] | 84.9929
O=C(CCl)N(Cc1ccc(Cl)c([N+](=O)[O-])c1)c1ccccc1 [6-H06, 2-chloro-N-[(4-chloro-3-nitrophenyl)methyl]-N-phenylacetamide] | 8.195
COc1ccc(C2=NN(C(=O)CCl)C(c3ccc(F)cc3)C2)cc1 (stereo not shown) [4-M20, 2-chloro-1-[5-(4-fluorophenyl)-3-(4-methoxyphenyl)-4,5-dihydro-1H-pyrazol-1-yl]ethan-1-one] | 115.102
N#CC(=Cc1cccc(F)c1)C(=O)Nc1cc(Cl)ccc1Cl [9-P03, 2-cyano-N-(2,5-dichlorophenyl)-3-(3-fluorophenyl)prop-2-enamide] | 107.865
Cc1csc(-n2c(C)cc(C(=O)CCl)c2C)n1 [10-G05, 2-chloro-1-[2,5-dimethyl-1-(4-methyl-1,3-thiazol-2-yl)-1H-pyrrol-3-yl]ethan-1-one] | 121.563
CC(Cl)C(=O)Nc1ccc(NC(=O)c2cccs2)cc1 (stereo not shown) [6-G07, N-[4-(2-chloropropanamido)phenyl]thiophene-2-carboxamide] | 112.683
O=C1C=CC(=O)N1c1ccccc1Sc1ccccc1 [10-K12, 1-[2-(phenylsulfanyl)phenyl]-2,5-dihydro-1H-pyrrole-2,5-dione] | 129.063
Cc1cc(C(=O)CCl)c(C)n1CCc1ccc(F)cc1 [10-G14, 2-chloro-1-{1-[2-(4-fluorophenyl)ethyl]-2,5-dimethyl-1H-pyrrol-3-yl}ethan-1-one] | 123.75
CC(O)=C(C#N)C(=O)Nc1ccc(C(F)(F)F)cc1 [9-A05, 2-cyano-3-hydroxy-N-[4-(trifluoromethyl)phenyl]but-2-enamide] | 71.6105
N#CC(=Cc1ccc(F)c(F)c1)C(=O)NC1CCCCC1 [9-J22, 2-cyano-N-cyclohexyl-3-(3,4-difluorophenyl)prop-2-enamide] | 94.0824
O=C(CCl)NC(=O)c1ccc(OC(F)F)cc1 [5-J22, N-(2-chloroacetyl)-4-(difluoromethoxy)benzamide] | 106.011
Cc1cc(C(=O)CCl)c(C)n1-c1cccc([N+](=O)[O-])c1 [10-B16, 2-chloro-1-[2,5-dimethyl-1-(3-nitrophenyl)-1H-pyrrol-3-yl]ethan-1-one] | 136.563
C=CC(=O)N1CCC(C(=O)Nc2cccc(NC(=O)C(C)C)c2)CC1 [3-F05, N-[3-(2-methylpropanamido)phenyl]-1-(prop-2-enoyl)piperidine-4-carboxamide] | 95.0805
COCC(C)NC(=O)C(C#N)=Cc1cccc(F)c1F (stereo not shown) [9-F09, 2-cyano-3-(2,3-difluorophenyl)-N-(1-methoxypropan-2-yl)prop-2-enamide] | 101.873
N#CC(C(=O)CCl)=C1NC(C23CC4CC(CC(C4)C2)C3)=CS1 [10-F14, 2-[4-(adamantan-1-yl)-2,3-dihydro-1,3-thiazol-2-ylidene]-4-chloro-3-oxobutanenitrile] | 42.1875
NC(=O)CCc1ccc(C(=O)CCl)cc1 [10-I03, 3-[4-(2-chloroacetyl)phenyl]propanamide] | 108.125
CC(Cl)C(=O)NC(C)c1ccc(C(F)(F)F)nc1Cl (stereo not shown) [7-G09, 2-chloro-N-{1-[2-chloro-6-(trifluoromethyl)pyridin-3-yl]ethyl}propanamide] | 111.774
Cc1cc(C(=O)CCl)c(C)n1-c1cccc(Cl)c1 [10-N18, 2-chloro-1-[1-(3-chlorophenyl)-2,5-dimethyl-1H-pyrrol-3-yl]ethan-1-one] | 100.313
COCCn1c(C)cc(C(=O)CCl)c1C [10-D13, 2-chloro-1-[1-(2-methoxyethyl)-2,5-dimethyl-1H-pyrrol-3-yl]ethan-1-one] | 103.125
